Screening data deposited in PubChem by University of Kansas High Throughput Screening Laboratory.
mHTT-CaM PPI inh – mutant huntingtin-calmodulin interaction inhibitors – biochemical, AlphaScreen, primary screen; inhibition, % at 15 µM; P42858; AlphaScreen His-mHTT/GST-CaM binding, luminescence; 3.6% of 190,000 active;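 also: 0% = both proteins with DMSO and 100% = one protein alone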
Pf apPOL inh – Pf-apPOL inhibitors, biochemical, fluorescence. 0.25% of 210,000 active. Recombinant Pf-apPOL, molecular beacon fluorescence, 1.5 h. Plasmodium falciparum apicoplast DNA polymerase (apPOL). inhibition, % at 10 µM
Active calls of the source: *; . = no result given; ! = not active in a repeat. The full list was thinned out, with hits kept by preference. Rule as the data show it: active = inhibition above about 50%; inactive = the rest.

SMILES | mHTT-CaM PPI inh | Pf apPOL inh
O=C(NCc1cc(F)cc(F)c1)c1ccc(N2CCNC(c3ccccc3)C2)nc1 (centres undefined) | 12.9 | -11.1
Oc1cccnc1N=Cc1cc(I)cc(I)c1O | 90.0* | -1.4
Cc1cc(C(=O)NC(C)c2ccccc2)ccc1[N+](=O)[O-] (centres undefined) | -2.0 | 3.9
COc1ccccc1NC(=O)NCCC1CCN(S(=O)(=O)c2ccc(C)cc2)CC1 | 30.5 | -3.7
CC1(C)Cc2c(sc3nc(SCC(=O)O)n(-c4ccccc4)c(=O)c23)CO1 | -1.2 | 3.0
O=C(C=Cc1ccc([N+](=O)[O-])cc1)c1cc2ccccc2oc1=O | 1.6 | 0.9
CCc1ccc(N=Cc2cc(OC)ccc2O)cc1 | 11.0 | 0.8
CCc1nc2cccnc2n1C1CCN(C(=O)NCCCOC)C1 (centres undefined) | 2.8 | -0.4
CCc1cc(C2CCCN2C(=O)c2ccn(CC)n2)on1 (centres undefined) | -5.3 | 3.3
Cc1ccc(Cl)cc1NC(=O)N1CCC2(CC1)Nc1cc(F)ccc1-n1cccc12 | 29.4 | 0.1
COc1ccc(-c2cc(C(=O)Nc3cc(F)cc(F)c3)sn2)cc1 | -9.9 | -3.5
Cc1ccc(C)c(S(=O)(=O)N=C2C=CC(=O)C(Br)=C2)c1 | 65.0* | -1.6
Cc1ccc(CCNC(=O)CN2N=C(c3ccc(Cl)cc3)CCC2=O)cc1 | 65.0* | -13.0
O=[N+]([O-])c1ccccc1C1Nc2ccc(Br)cc2C2C=CCC21 (centres undefined) | 57.4* | -24.7
CC1(C)CC(=O)C2=C(C1)Nc1ccccc1NC2c1ccc(-c2ccc([N+](=O)[O-])cc2Cl)o1 (centres undefined) | 50.0 | -3.4
O=C(c1ccc2ncsc2c1)N1CCN(C(=O)C2CC2c2ccccc2)CC1 (centres undefined) | -5.8 | -0.3
CC1(C)Nc2ccccc2-c2c1ssc2=Nc1cccc(Cl)c1 | 68.8* | .
CC(C)C(=O)NC(c1ccc(Cl)cc1Cl)c1ccc2cccnc2c1O (centres undefined) | 96.0* | -65.6
Cc1ccc(N2NC(=O)/C(=C\c3cccc(Br)c3)C2=O)cc1 | 71.0* | -0.6
Cc1cc2[nH]c(C(=O)Nc3cccc(C)c3C)c(CN3CCOCC3)c2s1 | 52.9* | -8.9
CCCCNC(=O)[C@@H]1CC=C[C@@H]2CCN(Cc3ccc(Cl)c(Cl)c3)C(=O)[C@@H]21 | 24.8 | -14.9
C=CCn1c(C(=O)NCc2ccccn2)cc2sc(C)cc21 | 55.7* | -1.6
COc1ccc(C2CC(=O)C3=C(C2)Nc2ccccc2NC3c2ccc(Cl)c([N+](=O)[O-])c2)cc1 (centres undefined) | 52.0* | -14.7
CN(C)c1ccc(C=Cc2ccc3ccccc3[n+]2C)cc1 | . | 2.4
CC(C)C1C(=O)N(Cc2cn(Cc3ccco3)nn2)CCS(=O)(=O)N1Cc1ccc(-c2ccc(F)nc2)cc1 (centres undefined) | 60.0* | -7.3
SMILES | mHTT-CaM PPI inh | Pf apPOL inh
COc1cccc(CN2COc3ccc4c(c3C2)OC(=Cc2cc(OC)c(OC)c(OC)c2)C4=O)c1 | 11.0 | 8.0
Cc1ccccc1CNC(=O)c1ccc2c(c1)nc1n2CCN(C2CCCCC2)C1=O | -4.3 | 0.4
COc1ccc(-c2nc3n(n2)C(c2ccc(OC)c(OC)c2)C2=C(CCCC2=O)N3)cc1 (centres undefined) | 16.3 | -0.8
CCN1c2ccc(NC(=O)c3coc(=O)c4ccccc34)cc2C2C=CC=CC21 (centres undefined) | 13.0 | -1.4
O=C(Nc1ccccc1NC(=O)c1ccccc1)c1ccccc1 | -5.2 | -18.7
Cc1[nH]c2ccccc2c1CCNC(=O)NS(=O)(=O)Oc1ccc(F)cc1 | 4.0 | -0.8
COc1ccc(CNCc2ccc3c(c2)OCO3)cc1Br | -1.0 | 5.0
CCN1CCN(C/C=C/c2ccccc2[N+](=O)[O-])CC1 | 0.9 | -6.9
CC1CCc2cc(F)cc3c(O)c(C(=O)Nc4ncccc4O)c(=O)n1c23 (centres undefined) | 22.0 | -85.2
Cc1nc(-c2cnccn2)nc2c1CCC(=O)N2Cc1cccc(F)c1 | -2.3 | 2.4
COc1cccc2c1OC(c1cccc(F)c1)N1N=C(c3ccco3)CC21 (centres undefined) | 32.0 | -17.4
CC(=O)Nc1ccc(Nc2ncc([N+](=O)[O-])cc2[N+](=O)[O-])cc1 | 8.0 | 6.8
O=C1CSC(c2ccccc2Br)N1c1ccc(F)cc1F (centres undefined) | -12.0 | 0.3
COc1ccc(C(NC(=O)Cc2ccccc2)c2ccc3cccnc3c2O)cc1OC (centres undefined) | 100.0* | 87.0*!
Cc1ccc(CNC(=O)N2CCC3(CC2)Nc2cc(F)ccc2-n2cccc23)cc1 | 66.4* | -2.4
COc1ccc(N2CC(c3nnc(NC(=O)c4cccc(C)c4)o3)CC2=O)cc1 (centres undefined) | 0.3 | -3.8
O=C1C(=O)N(C(c2ccccc2)c2ccc(Cl)cc2)c2ccccc21 (centres undefined) | 93.0* | -1.8
Cc1cc(Cl)ccc1OC(C)C(=O)NCc1ccc2c(c1)OCO2 (centres undefined) | -5.8 | -0.4
COc1cccc(NC(=O)CC2Nc3ccccc3NC2=O)c1 (centres undefined) | 8.5 | 3.1
O=[N+]([O-])c1cccc2c1NC(c1ccc(Cl)cc1)C1CC=CC21 (centres undefined) | 86.0* | 1.3
CCc1cc2c3c(c1)C(C)=CC(C)(C)N3C(=O)C2=O | 72.0* | 6.5
CSCCC(NS(=O)(=O)c1cc(C(F)(F)F)cc(C(F)(F)F)c1)C(=O)NN (centres undefined) | . | -0.1
C=CCNCCOc1ccc(Br)cc1Cl | -3.9 | -4.8
COc1ccc(C2C(C#N)=C(N)N(c3ncn[nH]3)C3=C2C(=O)CC(C)(C)C3)cc1 (centres undefined) | -4.0 | -2.1
O=C(c1ccoc1)N1CCC(c2nncn2Cc2ccccc2)CC1 | -9.8 | 0.2
SMILES | mHTT-CaM PPI inh | Pf apPOL inh
CN(CC(=O)NC1CCCCCC1)S(=O)(=O)c1ccc2[nH]c3c(c2c1)CCCC3 | 58.5* | -1.1
CC(C)CC1(C(=O)O)NC(c2ccc(F)cc2)C2C(=O)N(c3ccccc3Cl)C(=O)C21 (centres undefined) | 3.0 | 1.0
Cn1nc(-c2nc(-c3cccc(F)c3)no2)c2c1CCN(C(=O)c1cccs1)C2 | 61.1* | -1.3
O=c1/c(=C/c2cc(Br)ccc2F)sc2nc3ccccc3n12 | -1.0 | -4.7
COc1ccccc1OCC(O)CN1CCN(c2ccc(F)cc2)CC1 (centres undefined) | -14.0 | -10.2
O=C(Nc1cc(-c2ccccn2)no1)c1ccc(Cl)cc1 | 10.3 | 1.0
C=CSc1sc(Cl)c(N2CCCC2)c1[N+](=O)[O-] | 75.0* | 6.1
CCN(Cc1ccccc1)S(=O)(=O)c1ccc(C(=O)Nc2nnc(C)o2)cc1 | 74.0* | -16.0
Cc1ccc(-n2cc(C(=O)N3CCCC3)c3ccccc3c2=O)cc1C | 10.0 | -6.3
Cc1ccc(-n2nc3c(c2NC(=O)c2cc(C)cc(C)c2)CSC3)cc1 | 22.0 | -2.3
COc1ccc(N2CCN(c3cc(N4CCN(C)CC4)ccc3[N+](=O)[O-])CC2)cc1 | 54.4* | -5.4
COc1ccc(CC(=O)N2CCCC2c2cccc(F)c2)cc1 (centres undefined) | 2.6 | -3.4
O=C(O)CCCN=CC1=C(O)c2ccccc2C1=O | -3.0 | 5.0
Cc1ccccc1-n1nc2c(c1NC(=O)Cc1ccccc1)CSC2 | 28.0 | -5.1
CCN(CC)c1ccc(N=Cc2c[nH]c3ccccc23)cc1 | 83.0* | -5.6
Cc1ccc(-n2nc(C)c3c2OC(N)=C(C#N)C3c2ccccc2[N+](=O)[O-])cc1 (centres undefined) | 9.0 | -2.8
c1ccc(-c2ccc(C3CC(c4cccs4)n4ncnc4N3)cc2)cc1 (centres undefined) | 55.0* | -8.2
